In PubChem BioAssay (NCATS) one finds Potency, activity change, negative = viability loss and outcome data, which are given here for 40 molecules.

Records with an inconclusive call do not appear. Values without a mark were called inactive. Active and inactive are the calls of the source. The call rests on the fitted dose curve; in most records, active means well fitted curve in the direction sought with a large enough effect; inconclusive means small, poorly fitted or top-dose-only effect, or another doubt; inactive means no such curve, though single readings can be large; an effect the other way counts as inactive or inconclusive. Where a SMILES comes first, the peptide text is derived from it. [ ]: non-standard residue; d: D form. pGlu = O=C1CC[C@@H](C(=O)O)N1; Thz = O=C(O)[C@@H]1CSCN1

Assay [1] is described as follows: Primary qHTS for inhibitors of nuclear receptor binding SET domain protein 2 (NSD2) in an isogenic RCH-ACV NSD2 p.E1099K mutant (9B) (AID 1645876). For orientation: Quantitative high-throughput screening tests each substance at several concentrations.
The nature of assay [2]: Primary qHTS for inhibitors of nuclear receptor binding SET domain protein 2 (NSD2) in an RCH-ACV wild type WT cells (2C) (AID 1645877).
Further: nearly all actives have a fitted effect of over 70% in size.
On the % scale 0 is the no-effect control and ±100 the full control effect; potency means the concentration at half of the fitted maximal effect.

On to `O=C1NC(=O)/C(=C/c2ccc3nccnc3c2)S1`, for which the Potency result in assay [1] is “inactive”.

As to `CCN1/C(=C/C(C)=O)Sc2ccc(OC)cc21`, the Potency entry in assay [1] is “inactive”.

In the case of `O=C1CC[C@@H](C(=O)N2CSC[C@H]2C(=O)O)N1` ([pGlu]-[Thz]-OH), the Potency result in assay [1] and in assay [2] was “inactive” throughout.

With `CN1[C@@H]2CC[C@H]1CC(OC(c1ccccc1)c1ccccc1)C2` (stereo partly drawn), in assay [1], the Potency entry was “inactive”.

Consider `O=C(CS)Nc1ccccc1`, for which the Potency entry in assay [1] and in assay [2] was “inactive” each time.

In the case of `CC1(C)S[C@@H]2[C@H](NC(=O)[C@H](N)c3ccc(O)cc3)C(=O)N2[C@H]1C(=O)O`, the Potency result in assay [1] and in assay [2] was “inactive” each time.

On to `Nc1ccc([N+](=O)[O-])cc1O`, for which the results for the Potency in assay [1] and in assay [2] were 6.86 µM (active) and 7.7 µM (active), respectively.

For `O=C(Nc1ccc(C(=O)O)c(O)c1)c1ccccc1`, the Potency result in assay [1] and in assay [2] was “inactive” each time.

Regarding `Cc1ccc(C(=O)c2ccc(CC(=O)O)n2C)cc1`, the Potency result in assay [1] and in assay [2] was “inactive” throughout.

Take `COc1ccc(/C=C/C(=O)Nc2ccccc2C(=O)O)cc1OC`: the Potency entry in assay [1] and in assay [2] was “inactive” throughout.

For `Cc1onc(-c2c(F)cccc2Cl)c1C(=O)N[C@@H]1C(=O)N2[C@@H]1SC(C)(C)[C@@H]2C(=O)O`, the Potency result in assay [1] and in assay [2] was “inactive” in each case.

With `CCOC(=O)c1ccccc1O`, the Potency result in assay [1] and in assay [2] was “inactive” in each case.

Take `CCCSc1ccc2nc(NC(=O)OC)[nH]c2c1`: the figures for the Potency in assay [1] and in assay [2] were 0.422 µM (active) and 0.266 µM (active), respectively.

Turning to `N=C(N)N`, the Potency entry in assay [1] and in assay [2] was “inactive” in each case.

On to `CC(C)OC(=O)c1cc(C(=O)OC(C)C)cc([N+](=O)[O-])c1`, for which the Potency result in assay [1] and in assay [2] was “inactive” in each case.

Consider `O=C(Nc1ccc2[nH]ncc2c1)C1CCC1`, for which the Potency result in assay [1] and in assay [2] was “inactive” in each case.

For `COc1cc(NC(C)CCCN)c2ncccc2c1` (stereo not drawn), the Potency in assay [1] is 6.68 µM (active); in assay [2], 5.31 µM (active).

Regarding `O=C(O)Cc1cccc(-c2cc(CCCCCCc3ccc(O[C@H]4O[C@H](CO)[C@@H](O)[C@H](O)[C@@H]4O)c(-c4cccc(CC(=O)O)c4)c3)ccc2O[C@H]2O[C@H](CO)[C@@H](O)[C@H](O)[C@@H]2O)c1`, in assay [1], the activity change, negative = viability loss was 9.79% [at 0.588 µM]. Besides, the outcome in assay [2] was “inactive [at 0.588 µM]”.

Consider `Nc1nc2ccc([N+](=O)[O-])cc2s1`, for which the Potency in assay [1] was 21.7 µM (active); in assay [2], 19.3 µM (active).

As to `O=C(O)/C=C\C(=O)O`, the Potency result in assay [1] and in assay [2] was “inactive” throughout.

On to `O=C(Nc1ccc2c(c1)CCN(Cc1ncn[nH]1)C2)c1ccccc1-c1ccc(C(F)(F)F)cc1`, for which, in assay [1], the Potency result is “inactive”.

Turning to `Cc1c(N)c(=O)n(-c2ccccc2)n1C`, the Potency entry in assay [1] and in assay [2] was “inactive” in each case.

As to `CC(=O)O[C@H]1C[C@@]2(C)[C@@H](C[C@@H](O)[C@H]3[C@@]4(C)CC[C@@H](O)[C@@H](C)[C@@H]4CC[C@@]32C)/C1=C(\CCC=C(C)C)C(=O)O`, the Potency result in assay [1] and in assay [2] was “inactive” throughout.

Turning to `O=C(O)CC1CC(c2ccccc2)=NO1` (stereo not drawn), the Potency result in assay [1] and in assay [2] was “inactive” each time.

Consider `CC(N)C(=O)OC(C)(C)Cc1ccc(Cl)cc1` (stereo not drawn), for which the Potency result in assay [1] was “inactive”.

Consider `CNC(=O)c1c(I)c(NC(=O)CCCCC(=O)Nc2c(I)c(C(=O)O)c(I)c(C(=O)NC)c2I)c(I)c(C(=O)O)c1I`, for which the Potency result in assay [1] and in assay [2] was “inactive” throughout.

As for `COC(=O)C1=C(C)NC(C)=C(C(=O)OCC(C)=O)C1c1ccccc1[N+](=O)[O-]` (stereo not drawn), the Potency in assay [1] and in assay [2] was 11.9 µM (active) in each case.

As to `Nc1ncnc2c1c(I)cn2[C@@H]1C[C@H](N)[C@@H](O)[C@H]1O`, the Potency was 18.4 µM (active) in assay [1] and 23.1 µM (active) in assay [2].

In the case of `NCCO`, the Potency entry in assay [1] was “inactive”.

Regarding `CN(C)c1ccc(C(=C2C=CC(=[N+](C)C)C=C2)c2ccccc2)cc1`, the Potency in assay [1] was 0.0944 µM (active); in assay [2] it was 0.188 µM (active).

Regarding `CN1CC(=O)N/C1=N/C(=O)Nc1cccc(Cl)c1`, the Potency entry in assay [1] and in assay [2] was “inactive” each time.

With `CCCCCCCCCCCCOCCO`, the Potency entry in assay [1] is “inactive”.

With `COc1cc(/C=C/C(=O)N2CCN(CC(=O)N3CCCC3)CC2)cc(OC)c1OC`, the Potency result in assay [1] and in assay [2] was “inactive” throughout.

With `CN(C)CCn1nnnc1SCC1=C(C(=O)O)N2C(=O)[C@@H](NC(=O)Cc3csc(N)n3)[C@H]2SC1`, the Potency result in assay [1] and in assay [2] was “inactive” throughout.

For the molecule `C[N+]1(C)[C@@H]2CC(OC(=O)[C@H](CO)c3ccccc3)C[C@H]1[C@@H]1O[C@@H]12` (stereo partly drawn), the Potency entry in assay [1] and in assay [2] was “inactive” each time.

As to `CO[C@@]1(NC(=O)Cc2cccs2)C(=O)N2C(C(=O)O)=C(COC(N)=O)CS[C@@H]21`, the Potency entry in assay [1] and in assay [2] was “inactive” each time.

`CN(C)c1nc2c(Br)c(Br)c(Br)c(Br)c2[nH]1`: the values for the Potency in assay [1] and in assay [2] were 14.6 µM (active) and 10.3 µM (active), respectively.

Consider `CC(C(=O)O)c1ccc2c(c1)[nH]c1ccc(Cl)cc12` (stereo not drawn), for which the Potency entry in assay [1] and in assay [2] was “inactive” each time.

For `O=c1[nH]c2ccccc2n1CCCN1CCN(C(c2ccccc2)c2ccccc2)CC1`, the Potency in assay [1] and in assay [2] was 23.7 µM (active) each time.

As for `O=C(/C=C/c1ccc(O)cc1)c1ccc(O)cc1O`, the Potency in assay [1] is 8.33 µM (active); in assay [2] it was 5.25 µM (active).
